Screening results from PubChem.
Only some compounds are listed: those with a hit (about 3% of all), similar ones and a draw of the others.
SKKanGAS inh – blocks kanamycin growth of S. pyogenes SKKanGAS strain; BacTiter-Glo, 6 h; inhibition, % at 7.5 µM; 300,000 tested, 1.3% active; AID 1662;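 active means mean replicate score, as percent of positive control median, at least 50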;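 further: strain carries kanamycin resistance gene driven by streptokinase promoter and grows in 40 µg/ml kanamycin; loss of luminescence reflects streptokinase promoter inhibition or plain growth inhibition; 0% = median of DMSO wells and 100% = positive control at its reference dose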
aSyn UTR inh – 5' untranslated region of α-synuclein, MLPCN primary screen | alpha-synuclein 5'UTR reporter, inhibitor activity | inhibition, % (tested at 7.5 µM) | 300,000 tested, 0.82% active | AID 1813; in the data active means inhibition above about 60%;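 further: H4 neuroglioblastoma cells stably carrying SNCA 5'UTR luciferase fusion; 0% = DMSO wells and 100% = positive control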
CSC inhib – blocks cancer stem cells | cancer stem cell-like cells viability, luminescence | inhibition, % at 7.5 µM | 300,000 tested, 1.1% active | AID 2717; in the data active means inhibition above about 75%; tested in HMLE shEcad cells
IEC-6 cytotox – counter-screen for KLF5 inhibitors: cytotoxicity in IEC-6 cells; IEC-6 cytotoxicity, luminescence viability; 290,000 tested, 0.78% active; AID 1825; inhibition, % at 5 µM; in the data active means inhibition above about 22%;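 further: 0% = plate median of test compound wells and 100% = cytotoxic reference compound wells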
KLF5 inhibitor – kruppel-like factor 5 inhibition. 290,000 tested, 0.23% active. AID 1700. DLD-1 KLF5 promoter-luciferase reporter, luminescence. inhibition, % at 5 µM;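 active means inhibition above a per-plate limit of that plate's mean compound inhibition plus 3 SD, cut at about 60% in these data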;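 further: 0% = DMSO wells and 100% = LY294002 at 200 µM; higher means less KLF5 promoter-driven luciferase light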
* = called active by the depositor; ? = inconclusive; nt = not tested or not shown.

SMILES	SKKanGAS inh	aSyn UTR inh	CSC inhib	IEC-6 cytotox	KLF5 inhibitor
COc1cc(C(=O)OC2C[C@H]3CC[C@@H](C2)N3)ccc1O (some centres undefined)	-3	-5	34	0	3
CN(C)CCN=Cc1c(O)n(CCC2=CCCCC2)c(=O)[nH]c1=O	2	12	-2	3	-23
C=C[C@@H]1C2=CCOC(=O)C2=CO[C@H]1O[C@@H]1O[C@H](CO)[C@@H](O)[C@H](O)[C@H]1O	nt	nt	-25	nt	nt
C[C@]12CC[C@H](O)C[C@H]1CC[C@@H]1[C@@H]2C[C@@H](O)[C@]2(C)[C@@H](C3=CC(=O)OC3)CC[C@]12O	nt	nt	84*	nt	nt
C=C1C(=O)O[C@H]2C[C@@H](C)[C@@H]3C=CC(=O)[C@@]3(C)C[C@H]12	-4	-151	89*	nt	nt
COc1ccc(/C=C/C(=O)c2c(O)n(CCC3=CCCCC3)c(=O)[nH]c2=O)cc1	58*	-54	120*	-3	-26
CNC(=O)Oc1ccc(-c2cn3cc(C)ccc3n2)cc1	5	76*	10	2	47
C/C(=N\NC(=O)c1ccccc1O)c1c(O)n(C2CCCCC2)c(=O)[nH]c1=O	50*	-9	-7	-8	-64
Cc1ccc(C[n+]2c(-c3ccc(C)cc3)cc(-c3ccc(C)cc3)cc2-c2ccc(C)cc2)cc1	106*	95*	-5	nt	nt
CC(=O)O[C@H]1[C@H]2O[C@]23[C@@H]2CC[C@]4(O)C[C@@H](O)CC[C@]4(C)C2CC[C@]3(C)[C@H]1c1ccc(=O)oc1 (some centres undefined)	nt	nt	105*	nt	nt
CCCCCCn1c(=O)c(C(=O)Nc2cccc(C)n2)c(O)c2ccccc21	-3	18	-7	-4	-8
CCCCCn1c(=O)c(C(=O)Nc2ccccc2S(N)(=O)=O)c(O)c2ccccc21	43	69*	6	-2	22
C[C@]12CC[C@H](O)C[C@H]1CC[C@@H]1[C@@H]2CC[C@]2(C)[C@@H](C3=CC(=O)OC3)CC[C@]12O	nt	nt	95*	nt	nt
O=[N+]([O-])c1ccc(O)c([N+](=O)[O-])c1	1	7	5	nt	nt
CCCCCCC(=O)N/N=C/c1c(O)n(CCCC)c(=S)[nH]c1=O	84*	17	12	-6	-8
O=C(N/N=C/c1c(O)n(CCC2=CCCCC2)c(=S)[nH]c1=O)c1ccccc1	97*	-24	29	-5	-57
CNC(=O)Oc1cccc(-c2cn3cc(Cl)ccc3n2)c1	6	?	16	-5	9
COc1ccc(CN2CCN(Cc3ccccc3F)CC2)cc1	-1	12	1	-11	-27
CC12CC[C@H]3[C@@H](CCC4(O)C[C@H](O)CCC34/C=N/NC(=O)c3ccccc3[N+](=O)[O-])C1(O)CCC2C1=CC(=O)OC1 (some centres undefined)	0	117*	23	1	-29
CN(C)C(=O)Oc1noc2cc(Cl)ccc12	-5	2	-1	-13	-2
CN(C)CCSCc1nnc2n1-c1ccc(Cl)cc1C(c1ccccc1Cl)=NC2	-8	-24	-8	nt	nt
O[C@@H]1CCCN2CCc3c([nH]c4ccccc34)[C@H]12	98*	9	-9	nt	nt
Clc1ccc(C(c2ccc(Cl)cc2)n2cc[n+](CC(OCc3ccc(Cl)cc3Cl)c3ccc(Cl)cc3Cl)c2)cc1 (centres undefined)	nt	nt	107*	nt	nt
C[C@]1(O)CCC2C3CC[C@H]4C[C@@H](OC(=O)CNC(=O)CN)CC[C@]4(C)C3CC[C@@]21C (some centres undefined)	nt	nt	-12	nt	nt
CN1C(=O)C(c2ccc([N+](=O)[O-])cc2[N+](=O)[O-])C(=O)N(C)C1=O	1	0	-4	4	-1
CC1(C)C(C(=O)N2CCN(c3ccc(Cl)cc3)CC2)C1(C)C	2	2	0	-9	1
CNC(=O)Nc1ccc(C(=O)N/N=C\C23CC[C@@H](O)CC2(O)CC[C@@H]2[C@@H]3CCC3(C)C(C4=CC(=O)OC4)CCC23O)cc1 (some centres undefined)	13	19	-2	1	-18
C[C@]12CC[C@H]3C(CCC4(O)CC(O)CC[C@]34C=O)C1=CC[C@H]2c1ccc(=O)oc1 (some centres undefined)	3	82*	78*	-12	-31
